The whole screen tested about 320,000 compounds, of which about 9,100 (2.8%) were called active. About 3% were inconclusive and are not listed. Calls follow the shape of the dose curve; as a rule, active = well fitted activation curve with a large enough effect; inconclusive = small, poorly fitted or top-dose-only effect; inactive = no such curve, though single readings can be large or run the other way. The entries come from a sample that favours actives as a whole.
Potency is read from the fitted curve at half-maximal effect.

The test in a line: qHTS Assay for Rab9 Promoter Activators. Also: nearly all actives have a fitted effect of over 60% in size. As to activation, negative = inhibition: % of control where 0% means no effect. The settings on record: Huh7 Rab9 promoter-luciferase reporter, luminescence, 24 h; series mostly up to 9.22 µM; activation, negative = inhibition: at the top concentration. The gist of the method:
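Using Huh7 cells stably transfected with Rab9 promoter–luciferase, compounds were incubated 24 h at 37 °C, 5% CO2; luciferase luminescence was read 10 min after reagent addition.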
For orientation: qHTS replaces the single test concentration by a dilution series.
`CCc1ccccc1NC(=O)CN(C)C(=O)c1cc(C2CC2)nn1-c1ccccc1`: the “activation, negative = inhibition” value is -6.71% (inactive).

For the compound `CCC1(C)NC(=O)N(CC(=O)N2CCN(c3cccc(Cl)c3)CC2)C1=O` (centres undefined), the “activation, negative = inhibition” value was -5.43% (inactive). As for `COc1ccc(C2=NN(c3nc4ccccc4s3)C(=O)C2)cc1`, the “activation, negative = inhibition” value was -1.35% (inactive). `CN(C(=O)CSc1nnc(C2CC2)n1C)C1CCCc2ccccc21` (centres undefined): the “activation, negative = inhibition” value is -6.33% (inactive).

Take `Cc1ccc(NC(=O)c2cc3ccccc3o2)cc1`: the Potency was 3980 nM (active). In the case of `O=C(COc1ccc2oc3c(c2c1)CCCC3)Nc1ccccn1`, the Potency is 1580 nM (active). For the compound `COc1cc2c(cc1OC)/C(=C/C(=O)c1ccc(NC(C)=O)cc1)NCC2`, the “activation, negative = inhibition” value was -2.71% (inactive). On the same count and under the same terms, to `Cc1ccc(S(=O)(=O)N2CCCCC2)cc1NC(=O)[C@@H]1CCCN1C(=O)c1cccs1` belongs -3.33% (inactive). As to `O=C(Nc1ccc(Cl)cc1)c1cccc(OC(=S)N2CCOCC2)c1`, the “activation, negative = inhibition” value is -16.8% (inactive). Regarding `O=S(=O)(NCCCN1CCOCC1)c1ccc(F)c(Cl)c1`, the “activation, negative = inhibition” value was -4.67% (inactive).

For the compound `CN(CC(=O)NC1CCN(Cc2ccccc2)CC1)S(=O)(=O)c1ccc(Cl)s1`, the “activation, negative = inhibition” value is -4.41% (inactive). Turning to `COc1ccc(CCNC(=O)CSc2nnc(CNC(=O)c3cccs3)o2)cc1OC`, the “activation, negative = inhibition” value is -2.09% (inactive). For `CCOC(=O)N1CCC(NC(=O)CCc2ccccc2)CC1`, the “activation, negative = inhibition” value is 4.41% (inactive). Same read-out and setting: to `CS(=O)(=O)N1CCN(c2cccc(Cl)n2)CC1` belongs -4.47% (inactive). For `CN(Cc1cccnc1)C(=O)c1cc(COc2ccc3ncccc3c2)on1`, the “activation, negative = inhibition” value was -26.6% (inactive). Consider `OC(c1nc2ccccc2[nH]1)C(O)C(O)C(O)c1nc2ccccc2[nH]1` (centres undefined), for which the “activation, negative = inhibition” value was 11.6% (inactive).

Take `COc1ccc2c(Cl)c(C(=O)NCc3ccco3)sc2c1`: the Potency was 3160 nM (active). As to `CCOC(=O)c1ccc(NC(=O)c2cccnc2)cc1`, the “activation, negative = inhibition” value was 27.2% (inactive).

For `CCCCN1C(=O)C(=O)N(CC(=O)Nc2cccc(C(C)=O)c2)C1=O`, the “activation, negative = inhibition” value was -1.65% (inactive). The same measure, in the same setting: to `Cc1nonc1NC(=O)c1oc2ccccc2c1C` belongs 27.1% (inactive). In the case of `O=C1CCC(=O)N(c2ccccc2)N1`, the “activation, negative = inhibition” value was -7.48% (inactive). Same read-out and setting: to `COc1ccc(N2CCN(C(=O)/C(C#N)=C/c3ccccc3)CC2)cc1` belongs -3.49% (inactive); to `Cc1cc(CO)nn1-c1ccc([N+](=O)[O-])cc1`, -2.25% (inactive). Still for that read-out and setting: next, `Cc1onc(-c2ccccc2)c1C(=O)N1CCN(S(=O)(=O)c2ccccc2C(F)(F)F)CC1`: 1.61% (inactive). With `CN(C(=O)c1ccccn1)c1nnc(-c2ccccn2)s1`, the Potency is 3550 nM (active). Regarding `O=C(Nc1ccccc1F)c1ccc(S(=O)(=O)N2CCCCCC2)cc1`, the “activation, negative = inhibition” value is 24.5% (inactive). Regarding `O=[N+]([O-])c1ccc2oc(-c3cccc(O)c3)nc2c1`, the Potency is 3160 nM (active).

For the compound `Cn1c(NC(=O)c2ccccc2)nc2ccccc21`, the Potency was 2820 nM (active). For `Cc1noc(C)c1C(=O)Nc1ccccn1`, the “activation, negative = inhibition” value was -0.886% (inactive). For `CN(C)c1ccc(-c2nnc(-c3cccnc3)o2)cc1`, the Potency was 1580 nM (active).

Regarding `O=S(=O)(c1ccc(SCc2ccc(Br)cc2)nc1)N1CCOCC1`, the “activation, negative = inhibition” value was -2.87% (inactive). With `O=C(Nc1ccccc1)c1ccccc1NC(=O)C(F)(F)F`, the “activation, negative = inhibition” value was 28.5% (inactive). On the same count and under the same terms, to `Cn1c(SCC(=O)Nc2ccc(N3CCOCC3)cc2)nnc1C(F)(F)F` belongs 1.61% (inactive). `O=C(Nc1ccc2c(c1)OCO2)c1ccc(N2C(=O)c3ccccc3C2=O)cc1`: the “activation, negative = inhibition” value was 7.16% (inactive). Same read-out and setting: next, `CC(=O)Nc1cc2ccc(OC(C)=O)cc2oc1=O`: 3.39% (inactive).

As to `Cc1ccccc1-c1cc(C(=O)NCC2CC2)n(CC2CC(c3cccnc3)=NO2)n1` (centres undefined), the “activation, negative = inhibition” value was -2.34% (inactive). With `CCC(C)NC(=O)c1ccc(NC(=O)CC2SC(N3CCCCC3)=NC2=O)cc1` (centres undefined), the “activation, negative = inhibition” value was -8.9% (inactive). On the same count and under the same terms, next, `CN(Cc1ccccn1)Cc1nc(-c2ccc(Cl)cc2)no1`: -0.951% (inactive). `Cc1c(Br)c([N+](=O)[O-])nn1CC(=O)N1CCN(Cc2ccccc2)CC1`: the “activation, negative = inhibition” value was -0.94% (inactive).

Turning to `CC(=O)Nc1cccc(-c2csc(Nc3cccc(C)n3)n2)c1`, the Potency was 1580 nM (active). As for `COc1cccc(C(=O)Nc2ccc(N3CCN(C(=O)c4ccco4)CC3)cc2)c1`, the “activation, negative = inhibition” value was -19.2% (inactive). As to `Cc1cc(C#N)c(SCC(N)=O)nc1-c1ccc(F)cc1`, the “activation, negative = inhibition” value is -4.05% (inactive). Same read-out and setting: next, `O=S(=O)(NC1CCCCC1)c1ccc(F)c2ccccc12`: -10.5% (inactive); `O=C(Oc1cccc(NC2=NS(=O)(=O)c3ccccc32)c1)c1ccncc1`: 1.05% (inactive); `O=C(CNS(=O)(=O)c1ccc2c(c1)OCCCO2)N1CCN(c2ccc(F)cc2)CC1`: -6.68% (inactive). As for `CCNc1nc(-c2cc3ccccc3o2)cs1`, the Potency is 1260 nM (active).

On to `O=C1Cc2cc(S(=O)(=O)Nc3cccc(F)c3)ccc2N1`, for which the “activation, negative = inhibition” value is 1.59% (inactive). On the same count and under the same terms, to `CC(C)C(=O)Nc1c(O)c2ccccc2[nH]c1=O` belongs -2.25% (inactive); to `Cc1cccc(OCCC(=O)Nc2ccccc2C(N)=O)c1`, 2.71% (inactive).

`COc1ccc([N+](=O)[O-])cc1NC(=O)CCc1ccccc1`: the “activation, negative = inhibition” value is 8.53% (inactive). As for `COC(=O)CNS(=O)(=O)c1ccc(Cc2ccc(S(=O)(=O)NCC(=O)OC)cc2)cc1`, the Potency is 1260 nM (active).

For the compound `Cc1cc(C(=O)COC(=O)CCCN2C(=O)c3ccccc3C2=O)c(C)n1C`, the “activation, negative = inhibition” value is -6.04% (inactive). As for `Brc1ccc2nc(N3CCCC3)sc2c1`, the Potency is 1410 nM (active). As to `COc1ccc(CCC(=O)N2CCN(S(=O)(=O)c3ccc(OC)cc3)CC2)cc1`, the “activation, negative = inhibition” value was -3.76% (inactive).

Values taken from PubChem BioAssay AID485297 (National Center for Advancing Translational Sciences (NCATS), 2010).
